# Reference: PubChem BioAssay (NCATS)
# Records with an inconclusive call do not appear. Entries that show only a call come without a potency. A number with no mark means an inactive call. The source made the active and inactive calls. Calls come from the whole dose curve; as a rule, active = well fitted inhibition curve with a large enough effect; inconclusive = small, poorly fitted or top-dose-only effect; inactive = flat fitted curve, though single readings scatter.
# Experiments:
# Experiment in all cases: qHTS profiling for inhibitors of Plasmodium falciparum proliferation (AID 504749); note: nearly all actives have a fitted effect of over 60% in size
# Conditions in all cases: P. falciparum in erythrocytes, SYBR Green DNA, 72 h; series mostly up to 28.7 µM
# CP247 = system: CP247
# In short: (§1)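 P. falciparum-infected erythrocytes (0.3% parasitemia, 2.5% hematocrit final) were exposed to compounds for 72 h at 37 C in 5% CO2, then lysed with SYBR Green buffer overnight at room temperature; parasite DNA fluorescence was normalized to artemisinin and DMSO controls.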
# CP250 = system: CP250
# In short: as §1
# CP252 = system: CP252
# In short: as §1
# CP256 = system: CP256
# In short: as §1
# CP262 = system: CP262
# In short: as §1
# CP266 = system: CP266
# In short: as §1
# CP268 = system: CP268
# In short: as §1
# CP269 = system: CP269
# In short: as §1
# CP291 = system: CP291
# In short: as §1
# CP297 = system: CP297
# In short: as §1
# CP305 = system: CP305
# In short: as §1
# CP315 = system: CP315
# In short: as §1
# CP325 = system: CP325
# In short: as §1
# CP329 = system: CP329
# In short: as §1
# DFO2036 = system: DFO2036
# In short: as §1
# DIV14 = system: DIV14
# In short: as §1
# DIV17 = system: DIV17
# In short: as §1
# Dd2 = system: Dd2
# In short: as §1
# FAB9 = system: FAB9
# In short: as §1
# GB4 = system: GB4
# In short: as §1
# ICS = system: ICS
# In short: as §1
# JCK = system: JCK
# In short: as §1
# N140 = system: N140
# In short: as §1
# P94_40 = system: P94_40
# In short: as §1
# PAD = system: PAD
# In short: as §1
# PC15 = system: PC15
# In short: as §1
# PC49 = system: PC49
# In short: as §1
# SC27B = system: SC27B
# In short: as §1
# TAB109 = system: TAB109
# In short: as §1
# W2 = system: W2
# In short: as §1
# Potency is the fitted concentration of half-maximal effect.
smiles,measurement,setting,value
C[C@]12CC[C@H]3c4ccc(O)cc4CC[C@@H]3[C@H]1CC[C@@H]2OC(=O)CCC1CCCC1,Potency,CP247,inactive
same,Potency,CP250,inactive
same,Potency,CP252,inactive
same,Potency,CP256,inactive
same,Potency,CP262,inactive
same,Potency,CP266,inactive
same,Potency,CP268,inactive
same,Potency,CP269,inactive
same,Potency,CP291,inactive
same,Potency,CP297,inactive
same,Potency,CP305,inactive
same,Potency,CP315,inactive
same,Potency,CP325,inactive
same,Potency,CP329,inactive
same,Potency,DFO2036,inactive
same,Potency,DIV14,9.53 µM (active)
same,Potency,DIV17,10.7 µM (active)
same,Potency,Dd2,14.1 µM (active)
same,Potency,FAB9,inactive
same,Potency,GB4,12 µM (active)
same,Potency,ICS,3.16 µM (active)
same,Potency,JCK,inactive
same,Potency,N140,12.6 µM (active)
same,Potency,P94_40,inactive
same,Potency,PAD,10 µM (active)
same,Potency,PC15,12.6 µM (active)
same,Potency,PC49,inactive
same,Potency,SC27B,inactive
same,Potency,TAB109,inactive
same,Potency,W2,9.53 µM (active)
